# Data reported in PubChem BioAssay AID1159580 (chemical genetic matrix, 2015).
# Screen size: about 5,500 compounds; about 2,000 (36%) were called active. About 18% were inconclusive and are not listed. This is one part of the list. A number with no mark means an inactive call. Cut-off read from the data, not from the text of the source: active = normalized growth mostly below about 0.91 (no sharp cut-off); inconclusive = no clear call, values can overlap the other calls; inactive = mostly above about 0.92.
# Experiment: chemical genetic growth profiling, strain panel (AID 1159580);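 note: tested at 20 µM; growth read once vehicle control cultures reached saturation at 30 °C; 1 = growth at the plate median or of vehicle wells; lower values mean less growth of the strain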
# Settings: S. cerevisiae deletion strains, growth OD
# [1] = locus YMR307W, strain GAS1, active compounds read low
# [2] = locus YNL322C, strain KRE1, active compounds read low
structure (smiles),measurement,setting,value
NC(N)=NCc1cccc(I)c1,normalized growth,"locus YAL040C, strain CLN3, active compounds read low",0.995
same,normalized growth,"locus YCL061C, strain MRC1 (second series), active compounds read low",0.991
same,normalized growth,"locus YDR150W, strain NUM1, active compounds read low",1.01
same,normalized growth,"locus YDR363W, strain ESC2, active compounds read low",1
same,normalized growth,"locus YER002W, strain NOP16, active compounds read low",1
same,normalized growth,[1],0.997
same,normalized growth,"locus YNL128W, strain TEP1, active compounds read low",1.02
same,normalized growth,"locus YNL175C, strain NOP13, active compounds read low",1.01
same,normalized growth,"locus YNL197C, strain WHI3, active compounds read low",0.987
same,normalized growth,"locus YNL224C, strain SQS1, active compounds read low",1.01
same,normalized growth,[2],0.982
same,normalized growth,"locus YOR083W, strain WHI5 (second series), active compounds read low",0.99
same,normalized growth,"locus YPL055C, strain LGE1, active compounds read low",1.02
C=C(C)C1Cc2c(ccc(C(=O)O)c2O)O1 (stereo not drawn),normalized growth,"locus YBR021W, strain FUR4, active compounds read low",0.931
same,normalized growth,"locus YBR229C, strain ROT2, active compounds read low",0.984
same,normalized growth,"locus YCL029C, strain bik1, active compounds read low",0.979
same,normalized growth,"locus YDL035C, strain GPR1, active compounds read low",1.03
same,normalized growth,"locus YDL074C, strain BRE1, active compounds read low",1.02
same,normalized growth,"locus YDL101C, strain DUN1, active compounds read low",1.02
same,normalized growth,"locus YDL134C, strain PPH21, active compounds read low",1.03
same,normalized growth,"locus YDL185W, strain tfp1, active compounds read low",0.86 (active)
same,normalized growth,"locus YDL192W, strain arf1, active compounds read low",0.965
same,normalized growth,"locus YDR101C, strain arx1, active compounds read low",0.954
same,normalized growth,"locus YDR162C, strain NBP2, active compounds read low",1.03
same,normalized growth,"locus YDR318W, strain mcm21, active compounds read low",0.963
same,normalized growth,"locus YDR388W, active compounds read low",0.953
same,normalized growth,"locus YDR502C, strain sam2, active compounds read low",0.979
same,normalized growth,"locus YEL061C, strain CIN8, active compounds read low",0.991
same,normalized growth,"locus YER110C, active compounds read low",0.944
same,normalized growth,"locus YER155C, strain BEM2, active compounds read low",0.946
same,normalized growth,"locus YER167W, strain BCK2, active compounds read low",1
same,normalized growth,"locus YGL078C, strain dbp3, active compounds read low",0.932
same,normalized growth,"locus YGL086W, strain mad1, active compounds read low",0.982
same,normalized growth,"locus YGL248W, strain PDE1, active compounds read low",1
same,normalized growth,"locus YGR135W, strain pre9, active compounds read low",0.969
same,normalized growth,"locus YGR252W, strain gcn5, active compounds read low",0.871
same,normalized growth,"locus YHR030C, strain SLT2, active compounds read low",0.982
same,normalized growth,"locus YHR079C, strain IRE1 (second series), active compounds read low",0.948
same,normalized growth,"locus YHR094C, strain hxt1, active compounds read low",0.944
same,normalized growth,"locus YHR129C, strain ARP1, active compounds read low",0.993
same,normalized growth,"locus YHR200W, strain rpn10, active compounds read low",0.958
same,normalized growth,"locus YIL066C, strain RNR3, active compounds read low",1.03
same,normalized growth,"locus YIL073C, strain SPO22, active compounds read low",1.05
same,normalized growth,"locus YIL125W, strain kgd1, active compounds read low",0.91 (active)
same,normalized growth,"locus YIR030C, strain dcg1, active compounds read low",0.957
same,normalized growth,"locus YJL095W, strain BCK1, active compounds read low",1.04
same,normalized growth,"locus YJL134W, strain LCB3, active compounds read low",0.979
same,normalized growth,"locus YJL168C, strain set2, active compounds read low",0.946
same,normalized growth,"locus YJL187C, strain SWE1 (second series), active compounds read low",1.02
same,normalized growth,"locus YJR043C, strain POL32, active compounds read low",1.02
same,normalized growth,"locus YJR075W, strain HOC1, active compounds read low",1.01
same,normalized growth,"locus YKL009W, strain mrt4, active compounds read low",0.865 (active)
same,normalized growth,"locus YKL068W, active compounds read low",0.91 (active)
same,normalized growth,"locus YKL085W, strain MDH1 (second series), active compounds read low",0.931
same,normalized growth,"locus YKL085W, strain MDH1, active compounds read low",0.931
same,normalized growth,"locus YKL190W, strain CNB1, active compounds read low",0.998
same,normalized growth,"locus YKR001C, strain vps1, active compounds read low",0.901
same,normalized growth,"locus YLR039C, strain RIC1, active compounds read low",1.07
same,normalized growth,"locus YLR058C, strain SHM2, active compounds read low",1
same,normalized growth,"locus YLR102C, strain apc9, active compounds read low",0.942
same,normalized growth,"locus YLR262C, strain YPT6, active compounds read low",1.08
same,normalized growth,"locus YLR268W, strain sec22, active compounds read low",0.99
same,normalized growth,"locus YLR330W, strain CHS5, active compounds read low",0.976
same,normalized growth,"locus YLR342W, strain FKS1 (second series), active compounds read low",0.998
same,normalized growth,"locus YLR371W, strain rom2, active compounds read low",0.957
same,normalized growth,"locus YLR418C, strain cdc73, active compounds read low",0.957
same,normalized growth,"locus YML016C, strain PPZ1, active compounds read low",0.987
same,normalized growth,"locus YML032C, strain rad52, active compounds read low",0.988
same,normalized growth,"locus YML124C, strain tub3, active compounds read low",0.957
same,normalized growth,"locus YMR078C, strain ctf18, active compounds read low",0.923
same,normalized growth,"locus YMR223W, strain ubp8, active compounds read low",0.98
same,normalized growth,[1],0.972
same,normalized growth,"locus YNL067W, strain RPL9B, active compounds read low",1.01
same,normalized growth,"locus YNL233W, strain BNI4, active compounds read low",1.01
same,normalized growth,"locus YNL250W, strain rad50, active compounds read low",0.911
same,normalized growth,"locus YNL271C, strain bni1, active compounds read low",0.9 (active)
same,normalized growth,"locus YNL298W, strain CLA4, active compounds read low",0.795 (active)
same,normalized growth,"locus YNL307C, strain MCK1, active compounds read low",0.95
same,normalized growth,[2],0.993
same,normalized growth,"locus YNR052C, strain pop2, active compounds read low",0.971
same,normalized growth,"locus YOL012C, strain htz1",1.06
same,normalized growth,"locus YOL147C, strain pex11, active compounds read low",0.955
same,normalized growth,"locus YOR061W, strain CKA2, active compounds read low",0.995
same,normalized growth,"locus YOR069W, strain VPS5, active compounds read low",0.99
same,normalized growth,"locus YOR136W, strain idh2, active compounds read low",0.985
same,normalized growth,"locus YOR144C, strain elg1, active compounds read low",0.948
same,normalized growth,"locus YOR184W, strain ser1, active compounds read low",0.989
same,normalized growth,"locus YOR316C, strain cot1, active compounds read low",0.939
same,normalized growth,"locus YPR119W, strain clb2, active compounds read low",0.943
same,normalized growth,"locus YPR141C, strain kar3, active compounds read low",0.918
same,normalized growth,"locus YPR163C, strain tif3, active compounds read low",0.968
same,normalized growth,"locus YPR167C, strain met16, active compounds read low",0.963
same,normalized growth,"strain wtn01, active compounds read low",0.972
